Screening results deposited in PubChem BioAssay by National Center for Advancing Translational Sciences (NCATS).
An excerpt weighted towards active compounds, which were near 2.8% of everything screened.
Pol beta inh = DNA polymerase beta (human) inhibition; Pol beta primer extension/strand displacement, fluorescence kinetic; Potency, µM (titrated, usually from 114 µM), actives largely listed as inhibitors; 340,000 compounds, 1.3% hits; AID 485314
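Enzyme-only controls used 10 nM Pol beta; buffer lacking enzyme served as negative control. Compound preincubated 15 min, then 50 nM substrate added; 0 and 10 min reads at room temperature.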
Pol kappa inh-1 = DNA polymerase kappa (human) inhibition; AID 588579; purified Pol kappa, fluorescent DNA synthesis assay, 10 min; 400,000 compounds, 0.53% hits; Potency, µM (top dose mostly 107 µM), hits mostly inhibitors
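Kinetic fluorescence readout at 0 and 10 min followed reaction start with substrate at 50 nM final. Beforehand, enzyme (10 nM Pol kappa) stood 15 min with compound at room temperature; buffer-only wells were negative controls.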
Pol iota inh = DNA polymerase iota (human) inhibition; Q9UNA4; Potency, µM (top dose mostly 115 µM), hits mostly inhibitors; Pol iota fluorescent replication assay, 10 min; 390,000 compounds, 1% hits; AID 588590
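Pol iota at 10 nM preincubated 15 min with compounds at room temperature; reaction started with fluorescent substrate, 50 nM final. Fluorescence read kinetically at 0 and 10 min; buffer-only wells as negative control.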
WRN helicase inh-1 = inhibitors of human WRN helicase | AID 651768 | WRN helicase unwinding, fluorescent forked duplex, kinetic | 360,000 compounds, 0.46% hits | Potency, µM (doses to about 114 µM), hits mostly inhibitors; also: nearly all actives have a fitted effect of over 55% in size
Target sequence (Q14191 whole entry, looked up): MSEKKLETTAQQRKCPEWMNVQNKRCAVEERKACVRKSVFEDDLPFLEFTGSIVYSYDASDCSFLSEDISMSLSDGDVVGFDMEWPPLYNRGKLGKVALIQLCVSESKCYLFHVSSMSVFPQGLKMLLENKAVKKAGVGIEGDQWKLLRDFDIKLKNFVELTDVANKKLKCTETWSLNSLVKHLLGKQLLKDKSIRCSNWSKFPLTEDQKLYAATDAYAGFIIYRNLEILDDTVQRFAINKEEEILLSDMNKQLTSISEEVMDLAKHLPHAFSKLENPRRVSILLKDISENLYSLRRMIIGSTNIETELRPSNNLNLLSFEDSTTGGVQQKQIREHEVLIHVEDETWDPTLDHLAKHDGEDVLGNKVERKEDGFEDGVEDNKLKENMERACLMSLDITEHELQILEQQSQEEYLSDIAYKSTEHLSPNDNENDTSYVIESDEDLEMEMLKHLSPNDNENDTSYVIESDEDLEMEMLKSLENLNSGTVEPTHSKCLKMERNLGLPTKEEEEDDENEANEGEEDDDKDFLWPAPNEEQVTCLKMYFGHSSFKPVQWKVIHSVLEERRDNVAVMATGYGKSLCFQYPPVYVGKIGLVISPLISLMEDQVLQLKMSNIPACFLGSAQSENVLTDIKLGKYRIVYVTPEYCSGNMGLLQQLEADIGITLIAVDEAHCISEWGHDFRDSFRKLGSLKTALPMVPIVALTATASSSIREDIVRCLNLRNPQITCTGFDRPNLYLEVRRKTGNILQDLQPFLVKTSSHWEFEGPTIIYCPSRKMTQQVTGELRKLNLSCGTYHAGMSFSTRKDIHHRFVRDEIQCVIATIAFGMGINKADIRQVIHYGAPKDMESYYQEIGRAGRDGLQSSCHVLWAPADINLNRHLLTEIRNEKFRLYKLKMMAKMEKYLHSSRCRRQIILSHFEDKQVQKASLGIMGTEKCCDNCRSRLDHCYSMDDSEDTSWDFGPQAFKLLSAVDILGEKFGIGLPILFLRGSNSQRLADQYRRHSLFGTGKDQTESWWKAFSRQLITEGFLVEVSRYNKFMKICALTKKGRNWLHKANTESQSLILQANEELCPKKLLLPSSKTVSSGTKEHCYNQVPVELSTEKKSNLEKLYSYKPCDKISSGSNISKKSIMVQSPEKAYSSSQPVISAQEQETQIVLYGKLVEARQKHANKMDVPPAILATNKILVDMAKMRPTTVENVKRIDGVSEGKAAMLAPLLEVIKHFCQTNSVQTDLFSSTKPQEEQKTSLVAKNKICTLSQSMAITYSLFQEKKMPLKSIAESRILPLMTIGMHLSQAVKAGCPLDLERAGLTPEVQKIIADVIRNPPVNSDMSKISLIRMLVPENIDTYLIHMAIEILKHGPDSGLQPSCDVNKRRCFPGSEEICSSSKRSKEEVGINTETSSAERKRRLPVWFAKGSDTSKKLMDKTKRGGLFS
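Kinetic fluorescence helicase assay: unwinding of a quenched forked DNA duplex (100 nM final) with 2 mM ATP final raises red fluorescence (525/598 nm). Compounds sat 15 min at room temperature with 20 nM WRN beforehand.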
PI5P4K alpha inh = inhibitors of human PI5P4K alpha; P48426; PI5P4Kalpha enzyme, ADP-Glo luminescence, 60 min; active compounds read low; max response, %; 330,000 compounds, 1.2% hits; active = max response of -50% or lower; inconclusive = between -30% and -50%; inactive = -30% or higher; also: value at the top dose of about 77 µM
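ADP-Glo luminescence end-point read after a 60 min room-temperature kinase reaction of PI5P4Kalpha plus substrate, initiated with ATP at 5 microM final. Buffer: 0.038 M HEPES pH 7.4, EGTA, 0.1% CHAPS, 5% DMSO.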
Pol eta inh-1 = DNA polymerase eta (human) inhibition; recombinant Pol eta, fluorescent DNA replication assay; Potency, µM (highest dose often 114 µM), most hits filed as inhibitors; Q9Y253; 390,000 compounds, 1.2% hits
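Pol eta (10 nM) was preincubated with compounds for 15 min at room temperature, after which fluorescent replication substrate (50 nM final) was added to start the reaction. Fluorescence was read kinetically at 0 and 10 min.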
PGK validate = TbPGK inhibition, hit validation | shares compounds with Pol kappa inh-1 | TbPGK coupled GAPDH assay, Kinase-Glo luminescence | Potency, µM (highest dose often 57.5 µM), most hits filed as inhibitors | 500 compounds, 79% hits | AID 686980; also: nearly all actives have a fitted effect of over 65% in size
Pol iota confirm = Confirm cherry-picked inhibitors of human polymerase iota. shares compounds with Pol kappa inh-1. Pol iota primer extension, TAMRA/BHQ fluorescence. Potency, µM, actives largely listed as inhibitors. 1,500 compounds, 77% hits
Pol kappa inh-2 = Pol kappa (human) inhibition, cherry-pick confirmation; purified Pol-kappa, fluorescent strand-displacement substrate; shares compounds with Pol eta inh-1; AID 720501; 920 compounds, 76% hits; Potency, µM, actives largely listed as inhibitors
Pol eta inh-2 = Pol eta (human) inhibition, cherry-pick confirmation. Pol eta primer extension, TAMRA/BHQ fluorescence, 10 min. 2,600 compounds, 64% hits. AID 720502. shares compounds with Pol eta inh-1. Potency, µM, most hits filed as inhibitors
WRN helicase inh-2 = WRN helicase inhibition, cherry-pick retest; shares compounds with WRN helicase inh-1; WRN helicase DNA unwinding, fluorescence kinetic; Potency, µM (highest dose often 57.1 µM), hits mostly inhibitors; 610 compounds, 63% hits; AID 720497; also: nearly all actives have a fitted effect of over 65% in size
TO displacement = binds DNA, flagged in WRN inhibitor counterscreen. shares compounds with WRN helicase inh-1. thiazole orange DNA binding displacement, fluorescence. Potency, µM (series often up to 57.1 µM), actives largely listed as inhibitors. 610 compounds, 10% hits. AID 720499;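 also: drop in dye fluorescence marks compound binding to DNA; nearly all actives have a fitted effect of over 60% in size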
BLM counter = blocks human BLM helicase in WRN counterscreen. AID 720503. 610 compounds, 60% hits. Potency, µM (highest dose often 57.1 µM), hits mostly inhibitors. Recombinant BLM helicase DNA unwinding, red fluorescence. shares compounds with WRN helicase inh-1; also: nearly all actives have a fitted effect of over 60% in size
ADP-Glo counter = ADP-Glo luciferase interference, PI5P4K counter-screen | Potency, µM (doses to about 76.9 µM), usual class: inhibitors | ADP-Glo detection counter-screen, luciferase luminescence, no enzyme | 1,100 tested, under 10 active | shares compounds with PI5P4K alpha inh
Of the large screens only hits and unclear results are named; the others gave an inactive call (follow-up assays come after a bar, where shown). Unless noted, calls follow the shape of the dose curve; as a rule, active = well fitted curve in the direction sought with a large enough effect; inconclusive = small, poorly fitted or top-dose-only effect, or another doubt; inactive = no such curve, though single readings can be large; an effect the other way counts as inactive or inconclusive.

O=C(Nc1ccc(S(=O)(=O)Nc2nccs2)cc1)c1nn(-c2ccc(F)cc2)ccc1=O	Pol beta inh inconclusive, Pol kappa inh-1 89µM, Pol iota inh 35µM, WRN helicase inh-1 50µM, PI5P4K alpha inh -70, Pol eta inh-1 20µM | Pol iota confirm 67 | Pol eta inh-2 43 | ADP-Glo counter inactive
COc1ccc(S(=O)(=O)N2CCOCC2)cc1NC(=O)CCNC(=O)c1ccc([N+](=O)[O-])cc1	none (no result: Pol beta inh)
CN(C)c1ccc(Cn2ccc3ccccc32)cc1	none (no result: Pol beta inh, WRN helicase inh-1, PI5P4K alpha inh, Pol eta inh-1)
COc1cccc(C(=O)OCC(=O)Nc2sc3c(c2C(N)=O)CCC3)c1O	Pol kappa inh-1 79µM, Pol iota inh 20µM, WRN helicase inh-1 inconclusive, PI5P4K alpha inh -51, Pol eta inh-1 22µM (no result: Pol beta inh) | Pol iota confirm 42 | Pol kappa inh-2 27 | Pol eta inh-2 30 | ADP-Glo counter inactive
O=C(c1ccc(=O)oc1)N1CCCc2ccccc21	Pol kappa inh-1 20µM, Pol iota inh 13µM, WRN helicase inh-1 inconclusive, PI5P4K alpha inh -57, Pol eta inh-1 3.5µM | Pol iota confirm 42 | Pol eta inh-2 30 | WRN helicase inh-2 22µM | TO displacement inactive | BLM counter 24µM | ADP-Glo counter inactive
CC1CCCCC1NC(=O)COC(=O)c1c2c(nc3ccccc13)/C(=C\c1ccco1)CC2 (stereo unspecified)	Pol kappa inh-1 22µM, Pol iota inh 3.2µM, WRN helicase inh-1 inconclusive, PI5P4K alpha inh -74, Pol eta inh-1 10µM (no result: Pol beta inh) | Pol iota confirm 60 | Pol kappa inh-2 21 | Pol eta inh-2 34 | ADP-Glo counter inactive
Brc1ccc([C@H]2CN3CCSC3=N2)cc1	Pol iota inh inconclusive
CCOC(=O)C1CCCN(C(=O)c2cc(-c3ccco3)nc3ccccc23)C1 (stereo unspecified)	Pol kappa inh-1 22µM, Pol iota inh 3.5µM, WRN helicase inh-1 32µM, PI5P4K alpha inh -85, Pol eta inh-1 3.2µM (no result: Pol beta inh) | PGK validate 10µM | Pol iota confirm 19 | Pol kappa inh-2 9.5 | Pol eta inh-2 19 | WRN helicase inh-2 14µM | TO displacement inconclusive | BLM counter 1.7µM | ADP-Glo counter inactive
O=C(O)c1ccc(N=Nc2c(O)ccc3ncccc23)cc1	Pol beta inh 5µM, Pol kappa inh-1 28µM, Pol iota inh 4µM, WRN helicase inh-1 inconclusive, PI5P4K alpha inh inconclusive, Pol eta inh-1 2.8µM | Pol iota confirm 34 | Pol kappa inh-2 11 | Pol eta inh-2 15
Cc1cc(C)c2nc(-c3ccccn3)cc(C(=O)Nc3ccc(S(=O)(=O)Nc4onc(C)c4C)cc3)c2c1	Pol beta inh inconclusive, Pol kappa inh-1 inconclusive, Pol iota inh 8.9µM, WRN helicase inh-1 40µM, PI5P4K alpha inh -66, Pol eta inh-1 8.9µM | Pol iota confirm 21 | Pol eta inh-2 8.5 | WRN helicase inh-2 15µM | TO displacement inconclusive | BLM counter 6.8µM | ADP-Glo counter inactive
O=[N+]([O-])c1ccc(N=Nc2c(Cl)cc(O)cc2Cl)cc1	none
COc1ccc(NS(=O)(=O)c2cccc(C(=O)NN=Cc3ccc(O)c(OC)c3)c2)cc1	Pol iota inh inconclusive, WRN helicase inh-1 inconclusive (no result: Pol beta inh) | WRN helicase inh-2 inconclusive | TO displacement inactive | BLM counter inactive
COc1ccc(C2c3ccc(O)cc3Oc3ncn4nc(-c5ccncc5)nc4c32)cc1OC (stereo unspecified)	none
CCOC(=O)c1cnc2cc(C)ccn2c1=O	Pol iota inh inconclusive | ADP-Glo counter inactive
C=CCNC(=O)COC(=O)c1c2c(nc3ccccc13)CCC2	Pol beta inh 22µM, Pol kappa inh-1 89µM, Pol iota inh 22µM, WRN helicase inh-1 inconclusive, PI5P4K alpha inh -75, Pol eta inh-1 35µM | Pol iota confirm inconclusive | Pol eta inh-2 54 | ADP-Glo counter inactive
COc1ccc2c([N+](=O)[O-])c(Cl)[nH]c2c1	Pol kappa inh-1 50µM, Pol iota inh 11µM, PI5P4K alpha inh -57, Pol eta inh-1 20µM | Pol iota confirm 38 | Pol eta inh-2 27 | ADP-Glo counter inactive
Cc1nn(-c2ccccc2)c2nc(=O)n(-c3ccccc3)cc12	Pol iota inh inconclusive, WRN helicase inh-1 inconclusive (no result: PI5P4K alpha inh) | WRN helicase inh-2 inactive | TO displacement inactive | BLM counter inactive | ADP-Glo counter inactive
C=CCn1cc(/C=N/NC(=O)COc2cccc3cccnc23)c2ccccc21	Pol beta inh inconclusive, Pol iota inh inconclusive, Pol eta inh-1 inconclusive
Cc1cccc(NC(=O)C2CCC(CNS(=O)(=O)c3ccc(Br)s3)CC2)c1 (stereo unspecified)	none (no result: WRN helicase inh-1, PI5P4K alpha inh)
FC(F)(F)C1=Nc2cccc3cccc(c23)N1	Pol kappa inh-1 6.3µM, Pol iota inh 1.6µM, WRN helicase inh-1 inconclusive, PI5P4K alpha inh -82, Pol eta inh-1 2.2µM (no result: Pol beta inh) | Pol iota confirm 17 | Pol kappa inh-2 7.5 | Pol eta inh-2 21 | ADP-Glo counter inactive
COc1cc(C2c3c([nH]c(=O)[nH]c3=O)Nc3ccc4ccccc4c32)cc(OC)c1OC (stereo unspecified)	Pol kappa inh-1 25µM, Pol iota inh 18µM, WRN helicase inh-1 20µM, Pol eta inh-1 79µM | Pol iota confirm 42 | Pol eta inh-2 60
CCOC(=O)C1=C(C)N=C2c3ccccc3C(=O)C2C1c1ccc(Cl)cc1 (stereo unspecified)	none (no result: PI5P4K alpha inh)
COc1ccc(OC)c(-n2c(=O)c3ccccc3c3ccccc3c2=O)c1	WRN helicase inh-1 inconclusive | WRN helicase inh-2 inactive | TO displacement inactive | BLM counter inconclusive
CCOc1ccc(NC(=O)CSc2nc(N)c(-c3ccccc3)c(=O)[nH]2)cc1	none
